SW480 rereplic: DNA re-replication induction in SW480 cells; SW480 DNA re-replication, Hoechst DNA content imaging, 48 h; Potency, µM (doses to about 46.1 µM), for inactives: at the top dose re-replication activation, hits mostly activators; 340,000 compounds, 1.8% hits; also: % of control where 0% means no effect; nearly all actives have a fitted effect of over 55% in size
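Quantitative HTS format with DMSO vehicle controls; 48 hr drug incubation at 37 C, then 40 min Hoechst staining and scanning imager measurement at 405 nm excitation.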
KB-V1 MDR tox: kills drug-selected multidrug resistant KB-V1 cells | KB-V1 MDR cells viability, CellTiter-Glo, 72 h | Potency, µM (highest dose often 46.1 µM), most hits filed as cytotoxic | 400,000 compounds, 3.4% hits | AID 1347076; also: % is scaled to controls: 0 for no effect and ±100 for the full control effect; nearly all actives have a fitted effect of over 60% in size
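Cells of the MDR subline KB-V1 are plated, dosed with compound at multiple concentrations, and incubated 72 h at 37 degrees C; CellTiter-Glo is then added and luminescence read after 10 min.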
MCF10A rerep: inducers of DNA re-replication in MCF 10A breast cells. MCF 10A DNA re-replication, Hoechst nuclear intensity, 48 h. Potency, µM (highest dose often 46.1 µM), inactives show at the highest dose activity, positive = re-replication, actives largely listed as activators. 350,000 compounds, 2.9% hits; also: % of control where 0% means no effect; nearly all actives have a fitted effect of over 50% in size
HT1080 IDH1KD tx: HT-1080 IDH1 knockdown cell toxicity (counter line); AID 686971; 360,000 compounds, 2% hits; Potency, µM (top dose mostly 46.1 µM), inactives show at the highest dose activity, negative = toxicity, usual class: cytotoxic; HT-1080 IDH1 knockdown viability, ATP luminescence, 48 h;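 also: 0% = DMSO wells and -100% = cell-free medium wells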
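CellTiter-Glo luminescence after 48 h compound exposure at 37 degrees C of IDH1-knockdown HT-1080 cells in 5% FBS RPMI. %Activity scaled between DMSO wells and cell-free media wells, with curves fitted and assigned curve classes.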
HT1080-NT tox: kills 2HG-producing HT-1080-NT fibrosarcoma cells; HT-1080-NT fibrosarcoma viability, CellTiter-Glo ATP luminescence, 48 h; Potency, µM (titrated, usually from 46.1 µM), without a hit: top-dose activity, negative = less viability, actives largely listed as cytotoxic; 360,000 compounds, 1.6% hits;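 also: NT is the 2HG producing partner of a matched IDH1 knockdown line; 0% = DMSO-treated cells and -100% = media-only wells without cells; nearly all actives have a fitted effect of over 55% in size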
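HT-1080-NT fibrosarcoma cells (2HG-overproducing), 750 cells/well in RPMI with 5% FBS, dosed after 2 h and incubated 48 h at 37C. CellTiter-Glo luminescence normalized to DMSO and no-cell wells; concentration-response curves fitted and classed.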
KB-3-1 cytotox: kills parental KB-3-1 adenocarcinoma cells; AID 1347075; Potency, µM (titrated, usually from 46.1 µM), most hits filed as cytotoxic; KB-3-1 viability, CellTiter-Glo ATP luminescence, 72 h; 400,000 compounds, 1.4% hits; also: % is scaled to controls: 0 for no effect and ±100 for the full control effect; nearly all actives have a fitted effect of over 60% in size
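72 h, 37 °C compound treatment of KB-3-1 parental cells; CellTiter-Glo added, 10 min, luminescence read. Data corrected against DMSO-only plates and normalized before curve fitting.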
* marks the source's active call; other numbers are inactive results; [ ] = another dose, or the depositor's remark. Most compounds without a hit are left out; they make up all but 8% or so of the library. Calls follow the shape of the dose curve; as a rule, active = well fitted curve in the direction sought with a large enough effect; inconclusive = small, poorly fitted or top-dose-only effect, or another doubt; inactive = no such curve, though single readings can be large; an effect the other way counts as inactive or inconclusive. Potency is read from the fitted curve at half-maximal effect.

COC(=O)C[C@H]1C=C[C@H](NC(=O)Nc2ccccc2)[C@@H](CO)O1 was read as KB-V1 MDR tox inactive, HT1080 IDH1KD tx 15%, HT1080-NT tox -3% and KB-3-1 cytotox inactive.
For Cc1ccc(C(C(=O)NCc2ccc(F)cc2)N(Cc2ccco2)C(=O)c2snc(C(N)=O)c2N)o1 (stereo not given) the results were SW480 rereplic 18%, KB-V1 MDR tox inconclusive, MCF10A rerep 16µM*, HT1080 IDH1KD tx -20%, HT1080-NT tox inconclusive and KB-3-1 cytotox inactive.
COc1ccc(-c2ccc3c(c2)[C@@H]2C[C@H](N(C)C(=O)C(C)(C)C)[C@H]([C@H](C)O)C(=O)N2CC3)cc1 was read as SW480 rereplic inconclusive, KB-V1 MDR tox inactive, MCF10A rerep 6%, HT1080 IDH1KD tx -1%, HT1080-NT tox -7% and KB-3-1 cytotox inactive.
Screening COc1ccc(-c2nnc(SCC(=O)Nc3ccc(Cl)cc3)n2C)cc1 returned SW480 rereplic 15µM*, KB-V1 MDR tox inactive, MCF10A rerep 3.3µM*, HT1080 IDH1KD tx -4%, HT1080-NT tox -2% and KB-3-1 cytotox inactive.
Screening O=C(Nc1cc(F)ccc1F)c1cnn2c1NC(=C1CC1)C=C2C(F)F returned KB-V1 MDR tox inconclusive and KB-3-1 cytotox inactive.
Screening Cc1ccc2c(c1)c1c(c(=O)n(Cc3ccccc3)c(=O)n1CC(=O)Nc1ccccc1C)n2C returned KB-V1 MDR tox inactive and KB-3-1 cytotox inactive.
`Cc1noc(C)c1CSCC(=O)Nc1cc(C(F)(F)F)ccc1N1CCOCC1` gave SW480 rereplic 0%, KB-V1 MDR tox 3.7µM*, MCF10A rerep -3%, HT1080 IDH1KD tx -1%, HT1080-NT tox -3% and KB-3-1 cytotox inactive.
Screening COc1ccc(CCNC(=O)C2CCCN(c3nc4c(C)cc(C)cc4s3)C2)cc1OC (stereo not given) returned KB-V1 MDR tox inactive and KB-3-1 cytotox inactive.
Screening CCOC(=O)C1(CCCc2ccccc2)CCN(Cc2cn(CC)nc2C)CC1 returned SW480 rereplic inconclusive, KB-V1 MDR tox inactive, MCF10A rerep inconclusive, HT1080 IDH1KD tx inconclusive, HT1080-NT tox inconclusive and KB-3-1 cytotox 21µM*.
`Cc1ccc(NC(=O)c2cc(=O)c3ccccc3o2)cc1S(=O)(=O)N1CCCCC1` gave SW480 rereplic -2%, KB-V1 MDR tox 9.2µM*, MCF10A rerep inconclusive, HT1080 IDH1KD tx inconclusive, HT1080-NT tox -24% and KB-3-1 cytotox inconclusive.
For CN(C)N=Nc1nc2c(c(=O)n(C)c(=O)n2C)n1CC1CO1 (stereo not given) the results were SW480 rereplic 16µM*, KB-V1 MDR tox inactive, MCF10A rerep 16µM*, HT1080 IDH1KD tx inconclusive, HT1080-NT tox inconclusive and KB-3-1 cytotox inconclusive.
COc1ccc(-c2noc(C)c2-c2ccc3ccccc3n2)c(O)c1 was read as SW480 rereplic 4.6µM*, KB-V1 MDR tox inconclusive, MCF10A rerep inconclusive, HT1080 IDH1KD tx inconclusive, HT1080-NT tox inconclusive and KB-3-1 cytotox inconclusive.
For COc1ccc(S(=O)(=O)N2CCOCC2)cc1NC(=O)C1CCCCN1S(=O)(=O)c1ccccc1 (stereo not given) the results were SW480 rereplic -2%, KB-V1 MDR tox inactive, MCF10A rerep -3%, HT1080 IDH1KD tx 6%, HT1080-NT tox 1% and KB-3-1 cytotox inactive.
`Cc1ccc(S(=O)(=O)NCCNC(=O)c2ccccc2)cc1` gave SW480 rereplic -2%, KB-V1 MDR tox inactive, MCF10A rerep -3%, HT1080 IDH1KD tx 1%, HT1080-NT tox -1% and KB-3-1 cytotox inactive.
Screening Nc1nc2ccccc2n1C(=O)CCc1ccccc1 returned SW480 rereplic inconclusive, KB-V1 MDR tox inactive, MCF10A rerep inconclusive, HT1080 IDH1KD tx -19%, HT1080-NT tox inconclusive and KB-3-1 cytotox 18µM*.
Brc1cccc[n+]1Cc1ccccc1C[n+]1ccccc1Br was read as KB-V1 MDR tox inactive and KB-3-1 cytotox inactive.

From PubChem
